# Bioassay records from PubChem.
# This is one part of a sample in which hits are shown more often than they occur.
# Pf Dd2 inh: inhibitors of Plasmodium falciparum Dd2 growth; 120,000 tested, 4.3% active; P. falciparum Dd2 growth, SYBR Green, 72 h; Potency, µM (doses to about 28.9 µM), for inactives: at the highest dose activity, negative = inhibition, most hits filed as inhibitors; active = well fitted inhibition curve with a large enough effect;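 also: plate controls were DMSO vehicle for no effect and reference drug for full effect; nearly all actives have a fitted effect of over 65% in size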
#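 Infected erythrocytes (Dd2, 0.3% parasitemia, 2.5% hematocrit final) are added to compound in RPMI-1640/Albumax II medium, grown 72 h at 37C in low oxygen, then lysed with saponin/Triton-X containing SYBR Green and read by fluorescence.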
# An asterisk follows results filed as active; i = inactive; [ ] = remark or other dose. Potency is read from the fitted curve at half-maximal effect.
SMILES,Pf Dd2 inh
CCN1c2cc(C(=O)Nc3cccc(SC)c3)ccc2C(=O)N2CCCCCC21 (configuration not stated),6.3µM*
CC(=O)Nc1cccc(NC(=O)CSc2ccc(-c3sc(-c4ccccc4)nc3C)nn2)c1,8.9µM*
CC(C)CCN1CCC(N2CCN(S(=O)(=O)c3cc(F)cc(F)c3)CC2)C1=O (configuration not stated),-3%
CC(O)c1cc2n(n1)CCCN(Cc1cccc(OC3CCCC3)c1)C2 (configuration not stated),-9%
COc1ccc(C)cc1C(C(=O)O)N1CCN(Cc2csc(C)n2)CC1 (configuration not stated),12%
COCC(=O)N1CCN(C(C)=O)C[C@@H]1C(=O)N[C@H](Cc1cccnc1)C(=O)OC,24%[44.1 µM]
COc1ccc(OC)c(NC(=O)c2ccc3c(c2)C(O)CCCCCN3C)c1 (configuration not stated),i
Cc1ccc(NC(=O)C(=O)NCC(c2cccnc2)N2CCOCC2)cc1C (configuration not stated),-16%
COc1ccc(-c2c(C)c3ccc(O)c(CN4CCN(CCO)CC4)c3oc2=O)cc1OC,3%
CC1=NS(=O)(=O)N(C)C=C1C(=O)OCc1nc(-c2ccc(OC(F)(F)F)cc2)no1,i
CS(=O)(=O)c1ccc(CN2C[C@@H]3OCC(=O)N(CC(N)=O)[C@@H]3C2)cc1,21%[44.1 µM]
CN(C)C(=O)CCC(=O)N1CCC(c2cc(Cc3ccccc3)[nH]n2)CC1,-23%
Cc1cccc(C(=O)NCC(=O)N2CCCCCNC(=O)CC2c2ccccc2)c1 (configuration not stated),-1%
Cc1noc(-c2cn(C3CCN(C(=O)c4ccc(C)s4)CC3)nn2)n1,i
CC(=O)N[C@@H]1C[C@H](Cc2ccccc2)O[C@H](c2c(C)nc3sccn23)C1,-14%
Cc1cc(C(=O)N2CCN(c3ccccc3)CC2)c2c(C)nn(-c3cccc(F)c3)c2n1,16%
CCCN(C)C(=O)Cc1ccc(N(Cc2ccc(F)cc2)C(=O)c2ccco2)cc1,-1%
C=CCOC(=O)C1=C(C)N=C2SC=C(CC(=O)NCc3ccc(F)cc3)N2C1c1ccccc1C (configuration not stated),3.2µM*
